{"source": "PubChem BioAssay AID485313", "about": "(National Center for Advancing Translational Sciences (NCATS), 2010)", "note": "Out of some 320,000 compounds screened, about 7,600 (2.4%) were called active. Inconclusive results (about 3%) are left out. This excerpt belongs to a sample that is enriched for actives. Unmarked numbers belong to inactive results. The call rests on the fitted dose curve; in most records, active means well fitted activation curve with a large enough effect; inconclusive means small, poorly fitted or top-dose-only effect; inactive means no such curve, though single readings can be large or run the other way. Potency means the concentration at half of the fitted maximal effect.", "data": [{"experiment": "qHTS Assay for NPC1 Promoter Activators; further: nearly all actives have a fitted effect of over 60% in size; on activation: % of control where 0% means no effect", "settings": "Huh7 NPC1 promoter luciferase reporter, 24 h; series mostly up to 9.22 µM; activation: at the top concentration", "excerpt": "NIH Chemical Genomics Center [NCGC] NIH Molecular Libraries Probe Production centers Network [MLPCN] MLPCN Grant: MH089375-01A1 Assay Submitter (PI): Yiannis A. Ioannou NCGC Assay Overview: Niemann Pick Type C (NPC) is a rare neurodegenerative lipidosis that is characterized by lipid storage in the endosomal/lysosomal system. Treatment modalities for this devastating disease are currently non-existent due to the severe obstacles associated with accessing the central nervous system with proteins or genes. The majority of mutations causing NPC disease are missense mutations that are distributed throughout the length of the NPC1 protein, with the most prevalent being the I1061T allele. Although NPC1 mutant proteins may be functional, they are typically trapped in the ER due to misfolding. […] We have developed and optimized a cell based luciferase reporter assay in 1536 well format for the identification of up-regulators of the mutant NPC1 promoter.\nThe NPC1 promoter is cloned in front of the luciferase reporter gene, therefore NPC promoter activation results in luciferase expression. Frozen stock of the NPC1 promoter transfected Huh7 cells were obtained from the laboratory of Dr. Yiannis Ioannou (The Mount Sinai School of Medicine, New York, NY). Cells were propagated and maintained at NCGC in medium containing RPMI-1640 supplemented with 10% FBS, 2mM L-glutamine, and 50ug/ml penicillin/streptomycin. Cells were harvested in and plated for assays in OP-MEM I reduced-serum medium supplemented with 10% FBS. The Amplite luciferase reporter gene assay kit was purchased from ABD Bioquest and prepared/stored according to manufacturers recommendations. qHTS Assay Setup: 1.#Dispensed 5ul of Huh7 cells stably expressing NPC1-luciferase at a density of 1500 cells per well 1536-well plates. 2.#Incubate cells at 37C, 5% CO2, and 95% humidity for 2 hours. 3.#Transferred 23nl per well of compound in DMSO solution. 4.#Incubated at 37C, 5% CO2, and 95% humidity for 24 hours. 5.#Dispensed 3ul per well of Amplite reagent(ABD Bioquest) per well. 6.#Incubate at ambient for 10 minutes. 7.#Read using the luminescence protocol on the ViewLux plate reader (Perkin Elmer).", "values": [{"smiles": "CC(=O)Oc1ccccc1C(=O)Nc1ncc([N+](=O)[O-])s1", "Potency": "501 nM (active)"}, {"smiles": "CC(=O)NBr", "activation": "-7.1% [at 46.1 µM]"}, {"smiles": "CC(=O)c1c(O)c(C)c(O)c(Cc2c(O)c3c(c(C(=O)/C=C/c4ccccc4)c2O)OC(C)(C)C=C3)c1O", "activation": "-13.6% [at 46.1 µM]"}, {"smiles": "CC[C@H]1CN2CCc3cc(OC)c(OC)cc3[C@@H]2C[C@@H]1C[C@H]1NCCc2cc(OC)c(OC)cc21", "Potency": "inactive"}, {"smiles": "CCOC(=O)c1ncn2c1[C@@H]1CCCN1C(=O)c1cc(OC)ccc1-2", "activation": "-2.98% [at 46.1 µM]"}, {"smiles": "CN(C)C(=O)Oc1ccc(OCc2cccc[n+]2C)cc1", "activation": "1.08%"}, {"smiles": "CN(C)c1ccc(NC(=O)CN2C3CCCC2CC(NC(=O)c2ccccc2)C3)cc1", "note": "(stereo not given)", "activation": "-8.85%"}, {"smiles": "CN(C)C(=O)Oc1ccc2c(c1)O/C(=C\\c1ccccc1)C2=O", "Potency": "1580 nM (active)"}, {"smiles": "CCOC(=O)c1c(-c2ccccc2)oc2ccc(OC(=O)N(C)C)cc12", "activation": "-20.2%"}, {"smiles": "CNCC[C@H](Oc1ccc(C(F)(F)F)cc1)c1ccccc1", "Potency": "inactive"}]}]}
